# Inconclusive results are not listed. Where a call stands in place of a potency, no number is given. Values without a mark were called inactive. Active and inactive are the calls of the source. The call rests on the fitted dose curve; in most records, active means well fitted inhibition curve with a large enough effect; inconclusive means small, poorly fitted or top-dose-only effect; inactive means no such curve, though single readings can be large or run the other way. Where a SMILES comes first, the peptide text is derived from it. The star is where a group is joined. Cbz = O=C(OCc1ccccc1)*; CH2Cl = ClC*
# Key:
# [1] = test system: Zika virus NS2B-NS3 protease (unlinked complex); assay: Primary screen GU Rhodamine qHTS for Zika virus inhibitors: Unlinked NS2B-NS3 protease assay (AID 1347159); further: nearly all actives have a fitted effect of over 60% in size
# Method in brief: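 Noncovalent NS2B hydrophilic domain/NS3 protease complex (25 nM final) in 10 mM Tris-HCl pH 8.0, 0.01% Tween 20, preincubated 15 min with compounds (up to 114 microM), then 1.5 microM Rhodamine110 substrate. Fluorescence change over 15 min fitted to 4-parameter Hill.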
# [2] = test system: Zika virus NS2B-NS3 protease (linked construct); assay: Primary screen NINDS Rhodamine qHTS for Zika virus inhibitors (AID 1347160); further: nearly all actives have a fitted effect of over 55% in size
# Method in brief: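 Purified NS2B-NS3 protease with the NS2B hydrophilic domain joined by a flexible linker (25 nM) in 10 mM Tris-HCl pH 8.0, 0.01% Tween 20, preincubated 15 min at RT with compound; Rhodamine110 peptide substrate 1.5 µM; fluorescence change over 15 min; 4-parameter Hill fit.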
# Potency means the concentration at half of the fitted maximal effect.
smiles,measurement,setting,value
Cc1c(Cl)cccc1S(=O)(=O)Nc1nc(NCCc2ccccc2)nc2c1CN(Cc1ccccc1)CC2,Potency,[1],7.94 µM (active)
COc1cc(Br)c(S(=O)(=O)Nc2ccc(Cl)c(O[C@@H]3CCN(C)C3)c2)cc1OC,Potency,[1],inactive
same,Potency,[2],inactive
CCc1cccc(CC)c1-n1c(C=C(C)C)c(C(=O)N2CCNCC2)cc(-c2nc(-c3ccc(C(F)(F)F)cc3)cs2)c1=O,Potency,[1],inactive
same,Potency,[2],inactive
CC(C)=CCC/C(C)=C/COCC1OC(n2ccc(=O)[nH]c2=O)C(O)C1O (centres undefined),Potency,[1],inactive
same,Potency,[2],inactive
CN(C)CCC(CSc1ccccc1)Nc1ccc(S(=O)(=O)NC(=O)c2ccc(N3CCN(Cc4ccccc4-c4ccc(Cl)cc4)CC3)cc2)cc1[N+](=O)[O-] (centres undefined),Potency,[1],7.94 µM (active)
Cc1c(F)ccc(C(=O)Nc2cc([N+](=O)[O-])ccc2N2CCN(C)CC2)c1Cl,Potency,[1],inactive
CC(C)NCCCn1c(Sc2cc3c(cc2I)OCO3)nc2c(N)ncnc21,Potency,[1],inactive
same,Potency,[2],inactive
C=C1C(=O)O[C@@H]2C[C@H](C)[C@@H]3CC(=O)[C@H](O)[C@@]3(C)C[C@H]12,Potency,[1],inactive
same,Potency,[2],inactive
O=C(Cc1c(F)cccc1F)Nc1cc(OCc2ccc(Cl)cc2)ccn1,Potency,[1],inactive
same,Potency,[2],inactive
CCc1c[nH]c2ncnc(N3CC[C@](N)(CNC(=O)c4ccc(F)cc4F)C3)c12,Potency,[1],inactive
same,Potency,[2],inactive
O=C(Nc1ccccc1)c1ccc(Nc2nnc(-c3ccc(O)cc3)c3ccccc23)cc1,Potency,[1],14.1 µM (active)
CCCOc1ccc(CCc2nc3cc(-c4c(C)noc4C)ccc3n2CCN2CCOCC2)cc1,Potency,[1],inactive
same,Potency,[2],inactive
C=C[C@H](/C=C\c1ccc(O)cc1)c1ccc(O)cc1,Potency,[1],inactive
same,Potency,[2],inactive
C[C@@H]1O[C@@H](O[C@H]2[C@H](OC(=O)[C@]34CCC(C)(C)C[C@H]3C3=CCC5[C@@]6(C)C[C@H](O)[C@H](O[C@@H]7O[C@H](C(=O)O)[C@@H](O)[C@H](O)[C@H]7O)[C@@](C)(CO)C6[C@H](O)C[C@@]5(C)[C@]3(C)C[C@H]4O)O[C@@H](CO)[C@@H]2O)[C@H](O)[C@H](O)[C@H]1O[C@@H]1OC[C@@H](O)[C@H](O[C@H]2OC[C@](O)(CO)[C@H]2O)[C@H]1O (some centres undefined),"activity change, negative = inhibition",[1],13.4% [at 19.1 µM]
same,"activity change, negative = inhibition",[2],-5.61% [at 10.7 µM]
Cc1ccc(O)cc1Nc1ccnc(Nc2cccc(C(N)=O)c2)n1,Potency,[1],inactive
same,Potency,[2],inactive
C=C(C=O)[C@]1(O)C[C@@]2(C)C(=CC1=O)C=C[C@H](OC(=O)/C=C/C=C/[C@H](C)CC)[C@@H]2C,Potency,[1],8.91 µM (active)
COc1ccc(CN2CCN(C(=O)CCNC(=O)c3ccc(C(C)(C)C)cc3)CC2)cc1,Potency,[1],inactive
same,Potency,[2],inactive
O=C(Nc1ccc(Cl)cc1)Nc1cccc(-c2cccc(N3CCCC3)n2)c1,Potency,[1],inactive
CC(=O)N[C@H]1[C@H](O[C@H]2CC[C@@]3(C)C(CC[C@]4(C)C3CC=C3C5CC(C)(C)CC[C@]5(C(=O)O)C(O)C[C@]34C)C2(C)C)O[C@H](CO[C@@H]2O[C@H](C)[C@H](O)[C@H](O)[C@H]2O[C@@H]2OC[C@@H](O)[C@H](O)[C@H]2O)[C@@H](O)[C@@H]1O (some centres undefined),Potency,[1],inactive
same,Potency,[2],inactive
COc1cc2c(cc1OC)CN(C(=O)/C=C/c1c(-c3ccccc3)n(C)c3ncccc13)CC2,Potency,[1],inactive
same,Potency,[2],inactive
O=C(c1cc(Cc2n[nH]c(=O)c3ccccc23)ccc1F)N1CCCNCC1,Potency,[1],inactive
same,Potency,[2],inactive
Cc1cccc(-c2[nH]ncc2-c2ccc(F)c(-c3cnn(CCO)c3)c2)n1,Potency,[1],inactive
Cc1c(NC(=O)OCC2COCCN2)cn2ncnc(Nc3ccc4c(cnn4Cc4cccc(F)c4)c3)c12 (centres undefined),Potency,[1],inactive
same,Potency,[2],inactive
CCC(C)C(=O)Oc1cc(C)ccc1C1(COC(=O)C(C)C)CO1 (centres undefined),Potency,[1],inactive
CC(C)CCNc1ncccc1C(=O)N1CCN(Cc2ccccc2)CC1,Potency,[1],inactive
same,Potency,[2],inactive
CC(C)(C)Oc1ccc(OCC2Cc3ccccc3CN2C(=O)c2cccc3ccccc23)cc1 (centres undefined),Potency,[1],inactive
same,Potency,[2],inactive
C=CC(=O)Nc1cccc(Nc2nc(Nc3ccc(NC4CN(CCF)C4)cc3OC)ncc2C(F)(F)F)c1,Potency,[1],inactive
same,Potency,[2],inactive
C=C1C(=O)O[C@@H]2/C=C(\C)CC/C=C(\C)CC[C@@H]12,Potency,[1],inactive
same,Potency,[2],inactive
N#Cc1cccc(C(=O)Nc2cc(-c3ccccc3)nn2-c2ccccc2)c1,Potency,[1],inactive
NC(=O)c1cccc2[nH]c(-c3ccc(C4CCCN4)cc3F)nc12 (centres undefined),Potency,[1],inactive
same,Potency,[2],inactive
O=C1Nc2ccccc2-c2nc3ccccc3c(=O)n2-c2c(O)cccc21,Potency,[1],inactive
same,Potency,[2],inactive
CC(C)NC(=O)COc1cccc(-c2nc(Nc3ccc4[nH]ncc4c3)c3ccccc3n2)c1,Potency,[1],inactive
same,Potency,[2],inactive
CC[C@H](C)/C=C(C)/C=C/C1=CC2=CC(=O)[C@]3(C)OC(=O)[C@@H](C(C)=O)[C@@H]3C2=CO1,Potency,[1],10 µM (active)
N#Cc1ccc(COc2ccc(-c3cccc4nc(NC(=O)C5CC5)nn34)cc2)cn1,Potency,[1],inactive
same,Potency,[2],inactive
COC1C(OC(=O)/C=C/C=C/C=C/C=C/C(=O)O)CCC2(CO2)C1C1(C)OC1CC=C(C)C (centres undefined),Potency,[1],8.91 µM (active)
Cn1cc(C2=C(c3coc4ccccc34)C(=O)NC2=O)c2cc(Br)ccc21,Potency,[1],25.1 µM (active)
CC[C@H]1OC(=O)[C@H](C)[C@@H](O[C@H]2C[C@@](C)(OC)[C@@H](O)[C@H](C)O2)[C@H](C)[C@@H](O[C@H]2O[C@H](C)C[C@H](N(C)C)[C@H]2O)[C@](C)(O)C[C@@H](C)C(=O)[C@H](C)[C@@H](O)[C@]1(C)O,Potency,[1],inactive
same,Potency,[2],inactive
CC(C)(O)/C=C/C(=O)[C@](C)(O)[C@H]1[C@H](O)C[C@@]2(C)[C@@H]3CC=C4[C@@H](C[C@H](O[C@@H]5O[C@H](CO)[C@@H](O)[C@H](O)[C@H]5O)C(=O)C4(C)C)[C@]3(C)C(=O)C[C@]12C,Potency,[1],inactive
same,Potency,[2],inactive
COCc1c(Cl)ccc2c1CC[C@H]2c1ncc[nH]1,Potency,[1],inactive
same,Potency,[2],inactive
COc1c2c(nc3occc13)C(CC=C(C)C)(OC)C(O)CC2 (centres undefined),Potency,[1],inactive
same,Potency,[2],inactive
COc1cc(-c2cn(C3CCc4c(F)cccc4N(CC(F)(F)F)C3=O)nn2)ccc1-n1cnc(C)c1 (centres undefined),Potency,[1],inactive
same,Potency,[2],inactive
CC[C@@H]1C[C@]1(NC(=O)[C@@H]1C[C@@H]2CN1C(=O)[C@H](C(C)(C)C)NC(=O)OCC(C)(C)CCCCc1cccc3c1CN(C3)C(=O)O2)C(=O)NS(=O)(=O)C1CC1,Potency,[1],28.2 µM (active)
same,Potency,[2],22.4 µM (active)
OC1CCC(Nc2nc(-c3ccccc3)nc3[nH]ccc23)CC1 (centres undefined),Potency,[1],inactive
same,Potency,[2],inactive
COc1ccc(C2(CNC(=O)c3ccc(NC(=O)c4ccco4)cc3)CCOCC2)cc1,Potency,[1],inactive
same,Potency,[2],inactive
Cc1[nH]c(/C=C2\C(=O)Nc3ccc(F)cc32)c(C)c1C(=O)NCCN1CCCC1,Potency,[1],inactive
same,Potency,[2],inactive
CC(=O)O[C@H]1CC2C(COC(=O)CC(C)C)=CO[C@@H](OC(=O)CC(C)C)C2[C@]12CO2 (some centres undefined),Potency,[1],inactive
same,Potency,[2],inactive
CC(C)C[C@H](NC(=O)CNC(=O)OCc1ccccc1)C(=O)N[C@@H](Cc1ccccc1)C(=O)CCl (Cbz-Gly-Leu-Phe-CH2Cl),Potency,[1],inactive
same,Potency,[2],inactive
Cc1csc(N(C(=O)CSc2ccc(-c3ccccc3)nn2)C2CC2)n1,Potency,[1],inactive
same,Potency,[2],inactive
C/C1=C/CCC2=CC(OC2=O)C(C)(C)/C=C/C1=O (centres undefined),Potency,[1],inactive
same,Potency,[2],inactive
C#CCCCn1cc(-c2cccc3c2N[C@H](C)CC(=O)N3)cn1,Potency,[1],inactive
same,Potency,[2],inactive
COc1c(C)cnc(Cn2cc(C#CCC(C)(C)O)c3c(Cl)nc(N)nc32)c1C,Potency,[1],inactive
same,Potency,[2],inactive
CC1(C)C2CCC(CO[C@@H]3O[C@H](CO[C@@H]4OC[C@](O)(CO)[C@H]4O)[C@@H](O)[C@H](O)[C@H]3O)C1C2 (some centres undefined),Potency,[1],inactive
same,Potency,[2],inactive
C=C1C(=O)O[C@@H]2[C@H]1CC[C@H](C)C(CCC(=O)O)C2(C)O (some centres undefined),Potency,[1],inactive
same,Potency,[2],inactive
O=C(NCc1ccccc1-c1ccccc1C(=O)NCCc1ccccn1)OCc1ccccc1,Potency,[1],inactive
same,Potency,[2],inactive
C=CC(C)(O)CC/C=C(/C)COC(=O)C(C)C1CCC(C)(C=C)O1 (centres undefined),Potency,[1],inactive
same,Potency,[2],inactive
C=C1CO[C@@]2(O[C@H]3CC4C5CC=C6C[C@@H](O)C[C@@H](O[C@@H]7OC[C@H](O)[C@H](O[C@@H]8OC[C@@H](O)[C@H](O)[C@H]8O)[C@H]7O[C@@H]7O[C@@H](C)[C@H](OC(C)=O)[C@@H](OC(C)=O)[C@H]7OC(C)=O)[C@]6(C)C5CC[C@]4(C)[C@@H]3[C@@H]2C)[C@@H](O)[C@H]1OC1OC(C)C(O)C(O)C1O (some centres undefined),"activity change, negative = inhibition",[1],-10.8% [at 19.1 µM]
same,"activity change, negative = inhibition",[2],5.43% [at 10.7 µM]
O=S(=O)(NCc1cccc2ccccc12)c1cc(Cl)c(Oc2cccc(N3CCNCC3)c2)s1,Potency,[1],inactive
same,Potency,[2],inactive
CNC1CN(c2ccc3c(=O)c(C(=O)O)cn(-c4nccs4)c3n2)CC1OC (centres undefined),"activity change, negative = inhibition",[1],18.7% [at 19.1 µM]
same,"activity change, negative = inhibition",[2],19.1% [at 10.7 µM]
Cc1ccc(NC(=O)C(C)C)cc1C1CCN(Cc2ccc(Oc3ccc(F)c(F)c3)cc2)CC1,Potency,[1],inactive
same,Potency,[2],inactive
CC1CCC(=O)CC(SCC(O)C(=O)O)CCC(=O)O1 (centres undefined),Potency,[1],inactive
same,Potency,[2],inactive
CC(CCC1(O)OC2CC3C4CC=C5C[C@@H](O[C@@H]6O[C@H](CO)[C@@H](O[C@@H]7O[C@@H](C)[C@H](O)[C@@H](O)[C@H]7O)[C@H](O)[C@H]6O[C@@H]6O[C@@H](C)[C@H](O)[C@@H](O)[C@H]6O)CC[C@]5(C)C4CC[C@]3(C)[C@@]2(O)[C@@H]1C)CO[C@@H]1O[C@H](CO)[C@@H](O)[C@H](O)[C@H]1O (some centres undefined),Potency,[1],inactive
same,Potency,[2],inactive
N#CC(CCCN1CCN(/N=C/c2cccnc2)CC1)(c1ccccc1)c1ccccc1,Potency,[1],inactive
same,Potency,[2],inactive
Fc1ccc(-c2cncc(CN3CCN(c4cccc5c4OCCO5)CC3)c2)cc1,Potency,[1],inactive
same,Potency,[2],inactive
